Biological target: GPAA1
Assay: pooled miR-30 sensor sort-seq; sequence = guide strand
Conditions: shRNA
Also: reference of the scale not given here.

Sequence | sensor-assay potency score (higher = more potent)
TTCTCCGACATGTAAGTGCGCT | -0.864
TTGAGCTTGCGGAACATGCCCT | -0.132
TATAGCGCTCGTGGGTCTCATC | -1.61
TTGAGGCGCAGCACTAGGCGGG | -0.543
TTCTGTTACCAGGAAGACGATA | -1.01
TGAGCTTGCGGAACATGCCCTC | -0.336
TTTCCGGGAGAAACTCTGCGTG | -0.575

Biological target: GPATCH3
Assay: as above
Conditions: shRNA

Sequence | sensor-assay potency score (higher = more potent)
TAAGCCTCTGAGCTTGAGCCAA | -0.945
TCTGTCATAGTACACACTCATG | -1.69
TAAAATAGCTCCGTAAATGGGC | -0.362
TATTTCTTCACCCTCTGCTGTA | -0.595
TAAAACACCAGGCCAGAGCCAC | -0.98
TTCCGTGACGTCGCACACCCAA | -0.81
TGTACACACAAGCTCTTCCTGC | -0.536
TTAGGGCAGAGTTAGGAGCGGC | -0.764
TTGAGCTCAATCTCCTCCTCAA | 0.169
TTAGAGACCAAAGACAAGCGGT | 0.0667

Biological target: GPBAR1
Assay: as above
Conditions: shRNA

Sequence | sensor-assay potency score (higher = more potent)
ATGTGGGCAATGCCAGACCCGT | -2.11
AGGAGGGACAACAGTGTCCCAG | -1.92
TGGGTGGTAGGCAATGCTGGGG | -1.2
TTCCACAGCCCTGGCAATGTGG | -1.2
CTGTGTAGCGCTGATCGCCCAG | -1.64
TGCTTTGGCTGCTTGGGTGGTA | -0.379
ACTGCTTTGGCTGCTTGGGTGG | -1.37
TGCACTGGCACTTCCTAGGGAG | -0.377
TGGTAGGCAATGCTGGGGCCGG | -1.84
TTGGGTGGTAGGCAATGCTGGG | -0.797
TGTGTAGCGCTGATCGCCCAGC | -1.16
TAGCGCTGATCGCCCAGCCCCA | -1.62

Biological target: GPIHBP1
Assay: as above
Conditions: shRNA

Sequence | sensor-assay potency score (higher = more potent)
TCATCTTCCTCGTCGTAGTCAT | -0.418
TTGCACAGGCTGGACTGGCAGC | -1.25
ATGTGAGCAGTTCTGCGTCAGG | -1.72
TTCTGCGTCAGGTTGCAGCGCT | -0.795
ATCCTCATCTTCCTCGTCGTAG | -0.474
TTCAACCTCATCCTCATCTTCC | -0.334
TTGTGCAGGTCTGGCCATGTGA | -0.97
TGTTGGTCTCCTCCTCTTCAAC | -1.59
TTCCTCGTCGTAGTCATCTGGC | -0.201
ATGAGGGTTGTGCAGGTCTGGC | -1.69
TTCCTCTTCCTCCTGCTGTGTC | -0.491

— the OligoGym collection
